# Measured values from paper PMC11006913.
# Key:
# Assay in all cases: PBM; 200 nM protein, PBS
# Conditions in all cases: dsDNA, one strand shown
# HOXC9 [1] = biological target: HOXC9 (Homo sapiens, UniProt P31274 178-260, K195R)
# HOXC9 [2] = biological target: HOXC9 (Homo sapiens, UniProt P31274 178-260)
# PITX2 = PITX2 (Homo sapiens, UniProt Q99697 72-157)
# HOXC9 [3] = biological target: HOXC9 (Homo sapiens, UniProt P31274 178-260, R193K)
# HOXC9 [4] = biological target: HOXC9 (Homo sapiens, UniProt P31274 178-260, R222W)
# HOXD13 [5] = biological target: HOXD13 (Homo sapiens, UniProt P35453 263-343, T313R)
# HOXD13 [6] = biological target: HOXD13 (Homo sapiens, UniProt P35453 263-343)
# HOXD13 [7] = biological target: HOXD13 (Homo sapiens, UniProt P35453 263-343, T313A)
# MSX2 [8] = biological target: MSX2 (Homo sapiens, UniProt P35548 130-214, R199I)
# MSX2 [9] = biological target: MSX2 (Homo sapiens, UniProt P35548 130-214)
# MSX2 [10] = biological target: MSX2 (Homo sapiens, UniProt P35548 130-214, F161Y)
# NKX2-6 = biological target: T1, NKX2-6 (Homo sapiens, UniProt A6NCS4 118-204, R150C)
# T1 sequence: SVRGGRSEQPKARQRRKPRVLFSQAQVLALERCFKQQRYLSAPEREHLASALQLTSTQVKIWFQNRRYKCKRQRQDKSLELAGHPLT
# HOXB6 [11] = biological target: HOXB6 (Homo sapiens, UniProt P17509 132-218, K202E)
# HOXB6 [12] = biological target: HOXB6 (Homo sapiens, UniProt P17509 132-218)
# HOXA2 [13] = biological target: HOXA2 (Homo sapiens, UniProt O43364 129-215, R185T)
# HOXA2 [14] = biological target: HOXA2 (Homo sapiens, UniProt O43364 129-215, R185K)
# HOXA2 [15] = biological target: HOXA2 (Homo sapiens, UniProt O43364 129-215, Y150S)
# HOXA2 [16] = biological target: HOXA2 (Homo sapiens, UniProt O43364 129-215)
# Sequence of HOXA2 (Homo sapiens, UniProt O43364 129-215) (O43364 129-215): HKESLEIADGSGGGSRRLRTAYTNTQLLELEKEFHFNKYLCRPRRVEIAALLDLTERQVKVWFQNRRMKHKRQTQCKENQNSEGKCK
# Sequence of HOXC9 (Homo sapiens, UniProt P31274 178-260) (P31274 178-260): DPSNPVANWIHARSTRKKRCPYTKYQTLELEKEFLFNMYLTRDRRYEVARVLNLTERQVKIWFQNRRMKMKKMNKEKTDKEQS
# Sequence of MSX2 (Homo sapiens, UniProt P35548 130-214, R199I) (P35548 130-214 R199I): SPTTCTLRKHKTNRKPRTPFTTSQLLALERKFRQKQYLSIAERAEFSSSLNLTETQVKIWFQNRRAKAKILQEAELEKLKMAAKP
# Sequence of MSX2 (Homo sapiens, UniProt P35548 130-214) (P35548 130-214): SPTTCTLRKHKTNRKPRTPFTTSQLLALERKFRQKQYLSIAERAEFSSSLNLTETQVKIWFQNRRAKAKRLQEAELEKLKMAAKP
# Sequence of HOXC9 (Homo sapiens, UniProt P31274 178-260, R193K) (P31274 178-260 R193K): as the sequence (P31274 178-260) above, with R16K counted along it
# Sequence of HOXD13 (Homo sapiens, UniProt P35453 263-343) (P35453 263-343): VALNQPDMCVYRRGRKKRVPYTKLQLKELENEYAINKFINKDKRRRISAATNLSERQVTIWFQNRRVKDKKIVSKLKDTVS
# Sequence of HOXC9 (Homo sapiens, UniProt P31274 178-260, R222W) (P31274 178-260 R222W): as the sequence (P31274 178-260) above, with R45W counted along it
# Sequence of HOXD13 (Homo sapiens, UniProt P35453 263-343, T313A) (P35453 263-343 T313A): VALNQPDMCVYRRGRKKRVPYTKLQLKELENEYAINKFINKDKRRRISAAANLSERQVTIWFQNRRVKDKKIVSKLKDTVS
# Sequence of MSX2 (Homo sapiens, UniProt P35548 130-214, F161Y) (P35548 130-214 F161Y): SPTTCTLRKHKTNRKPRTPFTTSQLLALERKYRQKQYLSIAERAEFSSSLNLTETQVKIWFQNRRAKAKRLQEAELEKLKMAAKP
# Sequence of HOXD13 (Homo sapiens, UniProt P35453 263-343, T313R) (P35453 263-343 T313R): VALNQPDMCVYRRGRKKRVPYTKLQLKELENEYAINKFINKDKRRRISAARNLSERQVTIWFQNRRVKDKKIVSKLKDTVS
# Sequence of HOXC9 (Homo sapiens, UniProt P31274 178-260, K195R) (P31274 178-260 K195R): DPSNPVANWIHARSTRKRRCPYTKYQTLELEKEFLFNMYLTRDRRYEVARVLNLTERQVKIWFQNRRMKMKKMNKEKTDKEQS
# Sequence of HOXA2 (Homo sapiens, UniProt O43364 129-215, Y150S) (O43364 129-215 Y150S): as the sequence (O43364 129-215) above, with Y22S counted along it
# Sequence of HOXA2 (Homo sapiens, UniProt O43364 129-215, R185K) (O43364 129-215 R185K): as the sequence (O43364 129-215) above, with R57K counted along it
# Sequence of HOXB6 (Homo sapiens, UniProt P17509 132-218, K202E) (P17509 132-218 K202E): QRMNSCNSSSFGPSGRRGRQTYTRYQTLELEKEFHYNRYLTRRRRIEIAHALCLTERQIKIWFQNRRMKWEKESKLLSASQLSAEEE
# Sequence of HOXA2 (Homo sapiens, UniProt O43364 129-215, R185T) (O43364 129-215 R185T): as the sequence (O43364 129-215) above, with R57T counted along it
# Sequence of HOXB6 (Homo sapiens, UniProt P17509 132-218) (P17509 132-218): as the sequence (P17509 132-218 K202E) above, with E71K counted along it
sequence,measurement,setting,value
CCTACTCG,binding signal,HOXC9 [1],"9.67 upbm affinity estimate (log intensity, higher = more binding, comparable within an allelic series)"
same,binding signal,HOXC9 [2],"9.65 upbm affinity estimate (log intensity, higher = more binding, comparable within an allelic series)"
same,binding signal,PITX2,"8.18 upbm affinity estimate (log intensity, higher = more binding, comparable within an allelic series)"
same,binding signal,HOXC9 [3],"9.59 upbm affinity estimate (log intensity, higher = more binding, comparable within an allelic series)"
same,binding signal,HOXC9 [4],"9.71 upbm affinity estimate (log intensity, higher = more binding, comparable within an allelic series)"
GAGATAAA,binding signal,HOXC9 [1],"11.1 upbm affinity estimate (log intensity, higher = more binding, comparable within an allelic series)"
same,binding signal,HOXC9 [2],"11.1 upbm affinity estimate (log intensity, higher = more binding, comparable within an allelic series)"
same,binding signal,HOXC9 [3],"11.1 upbm affinity estimate (log intensity, higher = more binding, comparable within an allelic series)"
CTGCCTCC,binding signal,HOXC9 [1],"9.62 upbm affinity estimate (log intensity, higher = more binding, comparable within an allelic series)"
same,binding signal,HOXC9 [2],"9.69 upbm affinity estimate (log intensity, higher = more binding, comparable within an allelic series)"
same,binding signal,HOXD13 [5],"9.53 upbm affinity estimate (log intensity, higher = more binding, comparable within an allelic series)"
same,binding signal,HOXC9 [3],"9.67 upbm affinity estimate (log intensity, higher = more binding, comparable within an allelic series)"
same,binding signal,HOXD13 [6],"9.62 upbm affinity estimate (log intensity, higher = more binding, comparable within an allelic series)"
same,binding signal,HOXD13 [7],"9.56 upbm affinity estimate (log intensity, higher = more binding, comparable within an allelic series)"
same,binding signal,HOXC9 [4],"9.6 upbm affinity estimate (log intensity, higher = more binding, comparable within an allelic series)"
CGGGCCAG,binding signal,HOXC9 [1],"9.64 upbm affinity estimate (log intensity, higher = more binding, comparable within an allelic series)"
same,binding signal,HOXC9 [2],"9.85 upbm affinity estimate (log intensity, higher = more binding, comparable within an allelic series)"
same,binding signal,MSX2 [8],"9.53 upbm affinity estimate (log intensity, higher = more binding, comparable within an allelic series)"
same,binding signal,HOXC9 [3],"9.73 upbm affinity estimate (log intensity, higher = more binding, comparable within an allelic series)"
same,binding signal,MSX2 [9],"9.56 upbm affinity estimate (log intensity, higher = more binding, comparable within an allelic series)"
same,binding signal,HOXC9 [4],"9.77 upbm affinity estimate (log intensity, higher = more binding, comparable within an allelic series)"
same,binding signal,MSX2 [10],"9.66 upbm affinity estimate (log intensity, higher = more binding, comparable within an allelic series)"
ACGTTGGG,binding signal,HOXC9 [1],"9.64 upbm affinity estimate (log intensity, higher = more binding, comparable within an allelic series)"
same,binding signal,NKX2-6,"9.44 upbm affinity estimate (log intensity, higher = more binding, comparable within an allelic series)"
same,binding signal,HOXC9 [2],"9.65 upbm affinity estimate (log intensity, higher = more binding, comparable within an allelic series)"
same,binding signal,HOXC9 [3],"9.64 upbm affinity estimate (log intensity, higher = more binding, comparable within an allelic series)"
same,binding signal,HOXC9 [4],"9.77 upbm affinity estimate (log intensity, higher = more binding, comparable within an allelic series)"
TCGGGCCA,binding signal,HOXC9 [1],"9.7 upbm affinity estimate (log intensity, higher = more binding, comparable within an allelic series)"
same,binding signal,HOXC9 [2],"9.78 upbm affinity estimate (log intensity, higher = more binding, comparable within an allelic series)"
same,binding signal,MSX2 [8],"9.6 upbm affinity estimate (log intensity, higher = more binding, comparable within an allelic series)"
same,binding signal,HOXD13 [5],"9.55 upbm affinity estimate (log intensity, higher = more binding, comparable within an allelic series)"
same,binding signal,HOXC9 [3],"9.72 upbm affinity estimate (log intensity, higher = more binding, comparable within an allelic series)"
same,binding signal,HOXD13 [6],"9.44 upbm affinity estimate (log intensity, higher = more binding, comparable within an allelic series)"
same,binding signal,MSX2 [9],"9.63 upbm affinity estimate (log intensity, higher = more binding, comparable within an allelic series)"
same,binding signal,HOXD13 [7],"9.66 upbm affinity estimate (log intensity, higher = more binding, comparable within an allelic series)"
same,binding signal,HOXC9 [4],"9.7 upbm affinity estimate (log intensity, higher = more binding, comparable within an allelic series)"
same,binding signal,MSX2 [10],"9.51 upbm affinity estimate (log intensity, higher = more binding, comparable within an allelic series)"
TGATTGCA,binding signal,HOXC9 [1],"11.1 upbm affinity estimate (log intensity, higher = more binding, comparable within an allelic series)"
same,binding signal,HOXC9 [2],"11 upbm affinity estimate (log intensity, higher = more binding, comparable within an allelic series)"
same,binding signal,HOXC9 [3],"11.2 upbm affinity estimate (log intensity, higher = more binding, comparable within an allelic series)"
CCCCCCAC,binding signal,HOXC9 [1],"9.36 upbm affinity estimate (log intensity, higher = more binding, comparable within an allelic series)"
same,binding signal,HOXB6 [11],"8.84 upbm affinity estimate (log intensity, higher = more binding, comparable within an allelic series)"
same,binding signal,HOXC9 [2],"9.41 upbm affinity estimate (log intensity, higher = more binding, comparable within an allelic series)"
same,binding signal,HOXD13 [5],"9.08 upbm affinity estimate (log intensity, higher = more binding, comparable within an allelic series)"
same,binding signal,HOXC9 [3],"9.4 upbm affinity estimate (log intensity, higher = more binding, comparable within an allelic series)"
same,binding signal,HOXD13 [6],"9.3 upbm affinity estimate (log intensity, higher = more binding, comparable within an allelic series)"
same,binding signal,HOXD13 [7],"9.15 upbm affinity estimate (log intensity, higher = more binding, comparable within an allelic series)"
same,binding signal,HOXC9 [4],"9.29 upbm affinity estimate (log intensity, higher = more binding, comparable within an allelic series)"
same,binding signal,HOXB6 [12],"8.7 upbm affinity estimate (log intensity, higher = more binding, comparable within an allelic series)"
ACTTTACG,binding signal,HOXC9 [1],"11.5 upbm affinity estimate (log intensity, higher = more binding, comparable within an allelic series)"
same,binding signal,HOXC9 [2],"11.7 upbm affinity estimate (log intensity, higher = more binding, comparable within an allelic series)"
same,binding signal,HOXC9 [3],"11.5 upbm affinity estimate (log intensity, higher = more binding, comparable within an allelic series)"
CACAATTA,binding signal,HOXC9 [1],"11.7 upbm affinity estimate (log intensity, higher = more binding, comparable within an allelic series)"
same,binding signal,HOXC9 [2],"11.7 upbm affinity estimate (log intensity, higher = more binding, comparable within an allelic series)"
same,binding signal,MSX2 [8],"12.1 upbm affinity estimate (log intensity, higher = more binding, comparable within an allelic series)"
same,binding signal,HOXC9 [3],"11.7 upbm affinity estimate (log intensity, higher = more binding, comparable within an allelic series)"
same,binding signal,MSX2 [9],"13.4 upbm affinity estimate (log intensity, higher = more binding, comparable within an allelic series)"
same,binding signal,MSX2 [10],"13 upbm affinity estimate (log intensity, higher = more binding, comparable within an allelic series)"
GCAGCGCC,binding signal,HOXC9 [1],"9.72 upbm affinity estimate (log intensity, higher = more binding, comparable within an allelic series)"
same,binding signal,HOXC9 [2],"9.88 upbm affinity estimate (log intensity, higher = more binding, comparable within an allelic series)"
same,binding signal,HOXD13 [5],"9.55 upbm affinity estimate (log intensity, higher = more binding, comparable within an allelic series)"
same,binding signal,PITX2,"7.75 upbm affinity estimate (log intensity, higher = more binding, comparable within an allelic series)"
same,binding signal,HOXC9 [3],"9.72 upbm affinity estimate (log intensity, higher = more binding, comparable within an allelic series)"
same,binding signal,HOXD13 [6],"9.61 upbm affinity estimate (log intensity, higher = more binding, comparable within an allelic series)"
same,binding signal,HOXD13 [7],"9.59 upbm affinity estimate (log intensity, higher = more binding, comparable within an allelic series)"
same,binding signal,HOXC9 [4],"9.72 upbm affinity estimate (log intensity, higher = more binding, comparable within an allelic series)"
CCTGCCGC,binding signal,HOXC9 [1],"9.4 upbm affinity estimate (log intensity, higher = more binding, comparable within an allelic series)"
same,binding signal,HOXA2 [13],"6.91 upbm affinity estimate (log intensity, higher = more binding, comparable within an allelic series)"
same,binding signal,HOXC9 [2],"9.49 upbm affinity estimate (log intensity, higher = more binding, comparable within an allelic series)"
same,binding signal,HOXC9 [3],"9.31 upbm affinity estimate (log intensity, higher = more binding, comparable within an allelic series)"
same,binding signal,HOXA2 [14],"9.96 upbm affinity estimate (log intensity, higher = more binding, comparable within an allelic series)"
same,binding signal,HOXC9 [4],"9.67 upbm affinity estimate (log intensity, higher = more binding, comparable within an allelic series)"
same,binding signal,HOXA2 [15],"10.4 upbm affinity estimate (log intensity, higher = more binding, comparable within an allelic series)"
same,binding signal,HOXA2 [16],"7.06 upbm affinity estimate (log intensity, higher = more binding, comparable within an allelic series)"
